By AC50 is commonly meant the midpoint of the concentration-response curve, whichever way the signal moves.

Read-out in experiment [1]: C-C motif chemokine 2 (Homo sapiens) (UniProt P13500)
As to the kind of experiment: BSK_KF3CT_MCP1: BioMAP Diversity Plus: KF3CT Assay for Monocyte Chemoattractant Protein 1 (MCP1/CCL2) Biomarker Activity (AID 2283073). Particulars: primary human keratinocytes with fibroblasts; actives raise or lower the signal. An outline of the steps: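 Human keratinocyte–foreskin fibroblast co-culture; MCP-1 measured by ELISA 24 h after dosing. Bidirectional fit vs DMSO; cytotoxicity tracked by SRB total protein in parallel cultures.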

Read-out in experiment [2]: Matrix Metallopeptidase 9 (MMP9), MMP9 (gene 4318)
As to the kind of experiment: BSK_KF3CT_MMP9: BioMAP Diversity Plus: KF3CT Assay for Matrix Metallopeptidase 9 (MMP9) Biomarker Activity (AID 2283074). Particulars: primary human keratinocytes with fibroblasts; actives raise or lower the signal. An outline of the steps:
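Human keratinocyte/foreskin fibroblast co-culture; compound added; 24 h; MMP-9 by ELISA; bidirectional fit vs DMSO baseline.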

Read-out in experiment [3]: urokinase plasminogen activator (uPA), PLAU (gene 5328)
Kind of experiment: BSK_KF3CT_uPA: BioMAP Diversity Plus: KF3CT Assay for urokinase plasminogen activator (uPA) Biomarker Activity (AID 2283075). Particulars: primary human keratinocytes with fibroblasts; actives raise or lower the signal. An outline of the steps: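 ELISA readout of uPA, analyzed for signal gain or loss relative to DMSO, from a human primary keratinocyte–foreskin fibroblast co-culture measured 24 h after chemical treatment.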

Read-out in experiment [4]: CD40, CD40 (gene 958)
Kind of experiment: BSK_LPS_CD40: BioMAP Diversity Plus: LPS Assay for CD40 Biomarker Activity (AID 2283076). Particulars: primary human HUVEC with PBMC; actives raise or lower the signal. An outline of the steps:
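HUVEC plus PBMC co-culture stimulated with LPS; CD40 quantified by ELISA 24 h after compound dosing. Fitting was bidirectional relative to DMSO. SRB staining of parallel cultures flagged overt cytotoxicity.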

Read-out in experiment [5]: E-selectin (Homo sapiens) (UniProt P16581)
As to the kind of experiment: BSK_LPS_Eselectin: BioMAP Diversity Plus: LPS Assay for Eselectin Biomarker Activity (AID 2283077). Particulars: primary human HUVEC with PBMC; actives raise or lower the signal. An outline of the steps: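 Human umbilical vein endothelial cells co-cultured with PBMC under LPS stimulation; cell-surface E-selectin measured by ELISA 24 h after dosing. Change in either direction versus DMSO, with SRB total-protein staining in parallel cultures for cytotoxicity.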

Read-out in experiment [6]: Interleukin-8 (IL8), CXCL8 (gene 3576)
As to the kind of experiment: BSK_LPS_IL8: BioMAP Diversity Plus: LPS Assay for Interleukin-8 (IL8) Biomarker Activity (AID 2283078). Particulars: primary human HUVEC with PBMC; actives raise or lower the signal. The gist of the method: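 Human umbilical vein endothelial cells co-cultured with PBMC, LPS-stimulated, exposed to compound for 24 h. IL-8 quantified by ELISA; fitted in both directions against DMSO, with SRB total-protein staining of parallel cultures for cytotoxicity.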

Experiment [7] in a line: BSK_LPS_SRB: Viability Assessment in the BioMAP Diversity Plus: LPS Assay (AID 2283079).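 Note: total protein by sulforhodamine B absorbance as a cytotoxicity measure; measured one day after compound addition; fitted in both directions against DMSO so loss or gain of signal counts.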 Particulars: primary human HUVEC with PBMC. The gist of the method: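 Co-culture of human umbilical vein endothelial cells and PBMC, read 24 h after dosing. Total protein by 0.1% SRB staining after 10% TCA fixation, absorbance at 560 nm; bidirectional fit against DMSO.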
Read-out in experiment [8]: Interleukin-1 alpha (IL1a), IL1A (gene 3552)
Kind of experiment: BSK_LPS_IL1a: BioMAP Diversity Plus: LPS Assay for Interleukin-1 alpha (IL1a) Biomarker Activity (AID 2283080). Particulars: primary human HUVEC with PBMC; actives raise or lower the signal. The gist of the method: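 Human umbilical vein endothelial cells co-cultured with PBMC and stimulated with LPS; IL-1a measured by ELISA 24 h after dosing. Bidirectional fitting against DMSO; cytotoxicity checked by SRB staining in parallel cultures.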

Read-out in experiment [9]: Monocyte Chemoattractant Protein-1 (MCP1), CCL2 (gene 6347)
As to the kind of experiment: BSK_LPS_MCP1: BioMAP Diversity Plus: LPS Assay for Monocyte Chemoattractant Protein-1 (MCP1) Biomarker Activity (AID 2283081). Particulars: primary human HUVEC with PBMC; actives raise or lower the signal. The gist of the method: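 Human umbilical vein endothelial cells co-cultured with PBMC, LPS-stimulated; secreted MCP-1 measured by ELISA 24 h after compound addition. Bidirectional curve fitting against DMSO baseline; SRB total-protein staining in parallel cultures for cytotoxicity.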

Experiment [10] in a line: BSK_LPS_PGE2: BioMAP Diversity Plus: LPS Assay for Prostaglandin E2 (PGE2) Biomarker Activity (AID 2283082). Particulars: primary human HUVEC with PBMC; actives raise or lower the signal. An outline of the steps: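 Endpoint derived from bidirectional curve fitting versus DMSO of ELISA-measured PGE2 in LPS-stimulated human primary vascular co-culture (HUVEC with PBMC) harvested at 24 h.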

Read-out in experiment [11]: Macrophage colony-stimulating factor (MCSF), CSF1 (gene 1435)
As to the kind of experiment: BSK_LPS_MCSF: BioMAP Diversity Plus: LPS Assay for Macrophage colony-stimulating factor (MCSF) Biomarker Activity (AID 2283083). Particulars: primary human HUVEC with PBMC; actives raise or lower the signal. An outline of the steps:
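HUVEC–PBMC co-culture, M-CSF measured by ELISA 24 h after chemical dosing. Fitted in both directions relative to DMSO as negative control; overt cytotoxicity assessed by SRB total-protein staining in parallel cultures.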

Read-out in experiment [12]: Tissue Factor, F3 (gene 2152)
Kind of experiment: BSK_LPS_TissueFactor: BioMAP Diversity Plus: LPS Assay for Tissue Factor Biomarker Activity (AID 2283084). Particulars: primary human HUVEC with PBMC; actives raise or lower the signal. The gist of the method: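 Human umbilical vein endothelial cells co-cultured with PBMC were dosed with compound. Cell-surface CD142 was measured by ELISA 24 h later. Activity was fitted bidirectionally against DMSO, with SRB total-protein staining in parallel cultures for cytotoxicity.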

Read-out in experiment [13]: Tumor necrosis factor (Homo sapiens) (UniProt P01375)
Kind of experiment: BSK_LPS_TNFa: BioMAP Diversity Plus: LPS Assay for Tumour Necrosis Factor alpha (TNFa) Biomarker Activity (AID 2283085). Particulars: primary human HUVEC with PBMC; actives raise or lower the signal. An outline of the steps:
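Primary human vascular co-culture of HUVEC and PBMC; TNFa ELISA 24 h after treatment, analysed as increase or decrease relative to DMSO control.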

Read-out in experiment [14]: Vascular cell adhesion molecule 1 (VCAM1), VCAM1 (gene 7412)
Kind of experiment: BSK_LPS_VCAM1: BioMAP Diversity Plus: LPS Assay for Vascular cell adhesion molecule 1 (VCAM1) Biomarker Activity (AID 2283086). Particulars: primary human HUVEC with PBMC; actives raise or lower the signal. An outline of the steps: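 Primary human vascular co-culture (umbilical vein endothelium plus PBMC) stimulated with LPS received chemical; 24 h later VCAM-1 was read by ELISA. Overt cytotoxicity was assessed by sulforhodamine B staining of parallel cultures at the same time point.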

Read-out in the next experiment: CD38, CD38 (gene 952)
As to the kind of experiment: BSK_SAg_CD38: BioMAP Diversity Plus: SAg Assay for CD38 Biomarker Activity (AID 2283087). Particulars: primary human HUVEC with PBMC; actives raise or lower the signal. The gist of the method:
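Fluorescence ELISA of cell-surface CD38 served as the read-out, with either increase or decrease fitted against DMSO controls. Cells were a human umbilical vein endothelium plus PBMC co-culture under SEB/TSST-1 stimulation, measured 24 h after dosing.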

Read-out in experiment [15]: CD40, CD40 (gene 958)
Kind of experiment: BSK_SAg_CD40: BioMAP Diversity Plus: SAg Assay for CD40 Biomarker Activity (AID 2283088). Particulars: primary human HUVEC with PBMC; actives raise or lower the signal. The gist of the method:
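HUVEC plus PBMC co-culture, superantigen-activated, with CD40 read by ELISA 24 h after dosing. Curves fitted in both directions against DMSO. Overt cytotoxicity checked by parallel SRB total-protein staining.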

Read-out in a further experiment: CD69, CD69 (gene 969)
As to the kind of experiment: BSK_SAg_CD69: BioMAP Diversity Plus: SAg Assay for CD69 Biomarker Activity (AID 2283089). Particulars: primary human HUVEC with PBMC; actives raise or lower the signal. The gist of the method:
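Endothelial/PBMC co-culture; chemical added; 24 h incubation; CD69 ELISA with fluorescence detection; bidirectional fit vs DMSO.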

Read-out in experiment [16]: Monocyte Chemoattractant Protein-1 (MCP1), CCL2 (gene 6347)
As to the kind of experiment: BSK_SAg_MCP1: BioMAP Diversity Plus: SAg Assay for Monocyte Chemoattractant Protein-1 (MCP1) Biomarker Activity (AID 2283090). Particulars: primary human HUVEC with PBMC; actives raise or lower the signal. An outline of the steps:
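MCP-1 levels in the endothelial–PBMC SAg co-culture were quantified by ELISA at 24 h post-dosing; both increases and decreases versus DMSO scored. Cytotoxicity monitored by SRB total protein in parallel cultures.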

Read-out in experiment [17]: Monokine induced gamma interferon (MIG), CXCL9 (gene 4283)
As to the kind of experiment: BSK_SAg_MIG: BioMAP Diversity Plus: SAg Assay for Monokine induced gamma interferon (MIG) Biomarker Activity (AID 2283092). Particulars: primary human HUVEC with PBMC; actives raise or lower the signal. An outline of the steps: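 Measures CXCL9 protein by ELISA in a human vascular primary-cell co-culture (umbilical vein endothelium with PBMC) 24 h after chemical addition. Activity is scored up or down from the DMSO control.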

Read-out in experiment [18]: E-selectin (Homo sapiens) (UniProt P16581)
Kind of experiment: BSK_SAg_Eselectin: BioMAP Diversity Plus: SAg Assay for Eselectin Biomarker Activity (AID 2283091). Particulars: primary human HUVEC with PBMC; actives raise or lower the signal. The gist of the method:
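Human umbilical vein endothelial cells co-cultured with peripheral blood mononuclear cells, SAg system. E-selectin is measured by ELISA 24 h after dosing and fitted bidirectionally against DMSO. Cytotoxicity is checked by SRB staining of parallel cultures.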

Several values for one entry are separate records, joined by “and”; a condition that tells them apart may be missing. Equal entries are not always repeated. Some compounds were tested as several samples or in several runs, with calls that do not always agree. Activity calls are given as the source filed them. Rule for the calls: active = hit-call score of the fitted dose curve at least 0.9, where 1 is the maximum; inactive = score below 0.9.

Sequence of Tumor necrosis factor (Homo sapiens) (P01375 whole entry, looked up): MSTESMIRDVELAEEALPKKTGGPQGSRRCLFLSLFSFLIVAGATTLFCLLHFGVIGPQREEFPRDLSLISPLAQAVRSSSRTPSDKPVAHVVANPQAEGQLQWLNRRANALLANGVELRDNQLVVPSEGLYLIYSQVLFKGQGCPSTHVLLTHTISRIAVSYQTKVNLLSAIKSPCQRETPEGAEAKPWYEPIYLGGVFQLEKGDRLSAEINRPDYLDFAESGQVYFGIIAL
Sequence of E-selectin (Homo sapiens) (P16581 whole entry, looked up): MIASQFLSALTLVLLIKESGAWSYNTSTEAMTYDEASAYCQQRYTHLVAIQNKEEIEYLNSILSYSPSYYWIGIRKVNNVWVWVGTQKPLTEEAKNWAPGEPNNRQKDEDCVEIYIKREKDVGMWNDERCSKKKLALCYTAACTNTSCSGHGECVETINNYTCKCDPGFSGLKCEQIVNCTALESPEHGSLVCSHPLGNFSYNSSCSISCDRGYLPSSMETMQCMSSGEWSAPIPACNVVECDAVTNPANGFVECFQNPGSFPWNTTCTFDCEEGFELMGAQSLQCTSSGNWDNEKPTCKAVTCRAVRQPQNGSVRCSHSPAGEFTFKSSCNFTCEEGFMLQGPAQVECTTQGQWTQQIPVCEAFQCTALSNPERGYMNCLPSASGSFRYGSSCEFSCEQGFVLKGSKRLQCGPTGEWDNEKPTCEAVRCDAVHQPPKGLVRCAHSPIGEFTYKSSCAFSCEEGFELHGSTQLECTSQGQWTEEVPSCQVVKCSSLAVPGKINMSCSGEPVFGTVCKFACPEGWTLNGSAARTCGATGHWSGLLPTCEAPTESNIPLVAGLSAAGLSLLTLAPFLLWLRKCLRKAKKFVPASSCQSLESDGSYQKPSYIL

With `O=C(O)C(F)(F)C(F)(F)C(F)(F)C(F)(F)C(F)(F)C(F)(F)F`, the outcome in experiment [1] is “inactive”; in experiment [2], “inactive”; in experiment [3], “inactive”; with CD40, CD40 (gene 958) [4] it was “inactive”; in experiment [5], “inactive”; in experiment [6], “inactive”. Moreover, the outcome in [7], in experiment [8], in [9], in experiment [10], in [11] and in experiment [12] was inactive. Also, the outcome in experiment [13] is “inactive”; in experiment [14], “inactive”; in the experiment with CD38, CD38 (gene 952) it was “inactive”; with CD40, CD40 (gene 958) [15], “inactive”; with CD69, CD69 (gene 969), “inactive”; in experiment [16], “inactive”. Further, the result in experiment [17] was inactive. Further, in experiment [6], the half-maximal activity concentration (AC50) is 14.6 µM (active) and 30 µM (active).

In the case of `O=S(=O)(c1ccc(Cl)cc1)c1ccc(Cl)cc1`, the outcome in experiment [1] was “inactive”; in experiment [2] it was “inactive”; in [3] it was “inactive”; with CD40, CD40 (gene 958) [4], “inactive”; in experiment [5], “inactive”; in experiment [6], “inactive”. Besides, the outcome in experiment [7], in experiment [8], in experiment [9], in experiment [10], in [11] and in [12] was inactive. Moreover, the outcome in [13] was “inactive”; in experiment [14] it was “inactive”; with CD38, CD38 (gene 952), “inactive”; with CD40, CD40 (gene 958) [15], “inactive”; with CD69, CD69 (gene 969) it was “inactive”; in [16] it was “inactive”. Besides, in experiment [17], the outcome was inactive.

Regarding `CN(C)N=O`, the outcome was “inactive” in experiment [1]; “inactive” in experiment [2]; “inactive” in [3]; “inactive” in the experiment with CD40, CD40 (gene 958) [4]; “inactive” in [5]; “inactive” in experiment [6]. The outcome in experiment [7], in experiment [8], in experiment [9], in experiment [10], in [11] and in [12] was inactive. For the same compound, the outcome in experiment [13] is “inactive”; in [14] it was “inactive”; in the experiment with CD38, CD38 (gene 952), “inactive”; in the experiment with CD40, CD40 (gene 958) [15], “inactive”; with CD69, CD69 (gene 969), “inactive”; in [16] it was “inactive”. Moreover, the result in experiment [18] and in experiment [17] was inactive.
